# H9c2 protect: protects H9c2 cardiomyocytes from peroxide injury. 360,000 compounds, 0.63% hits. AID 588492. H2O2 injury protection, ATPLite, 2 h. protection from H2O2 cell death, % at 20 µM;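 active = compounds giving at least 50% protection of heart cells from peroxide-induced death in the single-dose screen, raw or plate-pattern-corrected value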
# NTR1 ag: activates human neurotensin receptor 1; P30989; NTR1-U2OS beta-arrestin-GFP spot imaging, agonist mode; activation, % at 20 µM; 330,000 compounds, 0.17% hits; AID 493036;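 active = activation at or above 40% of the spot to cytoplasm intensity ratio, with at least 20 cells analyzed; inconclusive = wells under 20 cells, flagged as cytotoxic or low count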
# ALR inh: human ALR oxidase inhibition via reduced H2O2; P55789; purified ALR, DTT oxidation, H2O2 HRP-luminol luminescence; inhibition, % (test concentration not listed); 290,000 compounds, 3.8% hits; AID 485317;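 active = mean replicate inhibition above about 79%, with every replicate also reaching it, limit read from the data; inconclusive = only one of the two criteria met; inactive = mean below limit and not every replicate reaching it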
# Target sequence (P55789 whole entry, looked up): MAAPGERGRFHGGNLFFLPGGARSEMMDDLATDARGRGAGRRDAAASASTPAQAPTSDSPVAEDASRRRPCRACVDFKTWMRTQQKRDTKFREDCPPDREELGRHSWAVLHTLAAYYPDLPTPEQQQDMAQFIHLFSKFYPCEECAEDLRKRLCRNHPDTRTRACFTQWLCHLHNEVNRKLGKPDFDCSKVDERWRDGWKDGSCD
# UBC9 SUMO inh: inhibitors of human SUMOylation (UBC9); HTRF SUMOylation assay, SAE1/SAE2 + UBC9, in vitro; AID 2006; inhibition, % at 35 µM; 290,000 compounds, 0.36% hits; in the data active = inhibition above about 50%, passing the limit was not always enough; inconclusive = no clear call, values can overlap the other calls
# Target sequence (P63279 whole entry, looked up): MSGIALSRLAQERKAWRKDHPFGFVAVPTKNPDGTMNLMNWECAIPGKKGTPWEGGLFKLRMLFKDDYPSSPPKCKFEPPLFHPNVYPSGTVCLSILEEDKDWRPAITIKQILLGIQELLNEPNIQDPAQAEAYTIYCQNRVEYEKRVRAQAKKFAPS
# Hits are given with their value; n = inactive; u = inconclusive; x = not tested or not shown. The list is not random: actives were taken first. Their share in the collection is about 3.9%.
SMILES,H9c2 protect,NTR1 ag,ALR inh,UBC9 SUMO inh
CN(C)CCNc1c(N)c(=O)oc2ccccc12,n,n,n,n
COc1ccc(O[C@H]2C=C[C@@H](c3ccccc3)O[C@@H]2COC(=O)CC/C(C)=N/O[C@@H](C)c2cn([C@H](CO)Cc3ccccc3)nn2)cc1,x,x,x,n
OC(CN1CCc2ccccc2C1)c1ccccc1 (configuration not stated),n,n,n,n
O=C(NCC(c1cccs1)N1CCOCC1)c1cnc(Cl)c(Cl)c1 (configuration not stated),n,n,n,x
Cc1cc(=O)[nH]c(SCC(=O)N2CCc3ccccc3C2)n1,n,n,n,n
O=C1c2cccc3cccc(c23)C(=O)N1CCCc1n[nH]c(=S)n1-c1ccccc1,n,n,91.9,n
O=c1[nH]c(CN2CCCC2)nc2sc3c(c12)CCC3,55.8,n,n,n
COc1ccc(N/C=C(\C#N)c2nc3ccccc3n2C)c(OC)c1,50,n,n,n
COc1ccccc1C(=O)N(C)CC(=O)Nc1ccc(N2CCOCC2)cc1,n,n,n,x
CCOC(=O)c1c(C)n(C)c2ccc(OCC(O)CN3C(=O)c4ccccc4S3(=O)=O)cc12 (configuration not stated),n,n,n,n
Nc1nc(Nc2ccc(Cl)cc2)n[nH]1,n,n,98.6,n
COc1ccc(/C=C/c2nnc(NC(=O)CSc3ccc(C)cc3)s2)cc1,n,n,x,50
CCOc1ccccc1NC(=O)COn1nnc2ccccc21,n,n,n,n
COc1ccc(N2CCN(CC(O)COc3ccc(C)c(C)c3)CC2)cc1 (configuration not stated),n,n,97,n
O=C(Nc1nnc(-c2ccccc2F)s1)Nc1ccccc1F,n,n,n,n
Cc1cccc(N2CC(C(=O)Nc3ccc(S(=O)(=O)N4CCCCC4)cc3)CC2=O)c1C (configuration not stated),n,n,n,n
CC(C)Cn1c(N)c(C(=O)COC(=O)CCc2nc3ccccc3c(=O)[nH]2)c(=O)n(C)c1=O,54.1,n,n,x
O=c1ccc(-c2n[nH]c(=S)n2-c2ccc(F)c(Cl)c2)n[nH]1,n,n,85.9,n
Cc1csc(NC(=O)CSc2nncc(=O)n2N)n1,n,n,98.5,n
Cc1cc(C)nc(Nc2ccc(O)cc2)n1,n,n,100,n
CC(Oc1ccccc1)C(=O)N1CCN=C1SCc1ccc(F)cc1 (configuration not stated),n,n,96,n
COc1ccccc1CNc1nc(Nc2ccc(C)cc2C)c2sccc2n1,n,x,x,x
CCCCNC(=O)CCC(=O)NNc1nc2ccccc2c2nc(C)nn12,n,n,n,n
CN(CC(=O)Nc1ccc(N2CCOCC2)cc1)C(=O)CCNC(=O)c1ccc(Br)cc1,n,n,96,x
CC(/C=N/n1c(-c2ccc(C)cc2)n[nH]c1=S)=C\c1ccco1,n,n,97,n
SMILES,H9c2 protect,NTR1 ag,ALR inh,UBC9 SUMO inh
CCOC(=O)N1CCN(C(=O)CS(=O)(=O)Cc2nc(-c3ccccc3C)oc2C)CC1,n,n,n,n
Cc1ccc(CN(C)C(=O)CCc2nc3sc4c(c3c(=O)[nH]2)CCCC4)o1,n,n,98.2,n
Cc1nc(-c2cccc(NC(=O)c3cccc(S(=O)(=O)N4CCCC4)c3)c2)cs1,n,n,n,x
COCCCN1C(=O)C(=O)/C(=C(/O)c2ccc3c(c2)OCCO3)C1c1ccc(C(=O)OC)cc1 (configuration not stated),n,n,84.6,n
Cc1ccc(S(=O)(=O)N(C)CCCC(=O)Nc2cc(C)ccc2C)cc1,n,n,x,n
COc1ccc(CNc2ccc(Br)cc2)cc1,n,n,98,n
CC1CCCCC1NC(=O)CSc1nc2ccccc2[nH]1 (configuration not stated),n,n,n,n
O=c1[nH]c2cccnc2c2ccsc12,58.5,n,n,n
Cc1cc(C(=O)OCC(=O)NC2CCCC2)c2ccccc2n1,n,n,x,x
CC1=CC(C#N)(C#N)C(C#N)(C#N)C(c2ccccc2)N1 (configuration not stated),x,n,n,n
CCOc1ccc(NC(=O)CC2C(=O)Nc3ccccc3N2C(=O)c2ccccc2)cc1 (configuration not stated),n,n,n,n
OCCNc1nc(Nc2cccc(O)c2)nc2ccccc12,n,n,95.1,n
CCn1c(=O)c(C(=O)CN(C)CC(=O)Nc2cccc(F)c2)c(N)n(Cc2ccccc2)c1=O,n,n,n,x
CSc1ccccc1OCc1cc(C(=O)N(C)Cc2nonc2C)no1,n,n,n,n
COC(=O)c1ccc2c(=O)n(CCN3CCOCC3)c(SCC(=O)Nc3ccc(C)cc3)nc2c1,n,n,99,n
O=C(Cc1ccccc1F)Nc1ccccc1N1CCCC1,n,n,98.2,n
Cc1ccc(C(=O)NC(=C(Cl)Cl)S(=O)(=O)c2ccc(C)cc2)cc1,n,n,98.7,n
Cc1ccccc1C(=O)Nc1ccc(C(=O)N/N=C/c2ccncc2)cc1,n,n,n,n
COc1cc(C(=O)N/N=C/c2sc(N3CCOCC3)nc2-c2ccccc2)cc(OC)c1OC,66.0,n,n,n
CC(C)(C)n1nnnc1C(c1cccs1)N1CCN(Cc2ccc3c(c2)OCO3)CC1 (configuration not stated),n,n,x,n
O=C(CN1C(=O)C2C3C=CC(C4CC34)C2C1=O)Nc1cccc2ncccc12 (configuration not stated),n,n,n,n
CC(C)CCN1CCN(Cc2ccc3nsnc3c2)CC1CCO (configuration not stated),n,n,n,n
CC(=O)NC1=C(Nc2ccc(N(C)C)cc2)C(=O)c2ccccc2C1=O,n,n,100.0,n
COC(=O)Cn1c2nc3ccccc3nc2c2cccc(C)c21,n,n,n,n
CCOc1c(Br)cc(CNc2ccc(N3CCOCC3)cc2)cc1OC,n,n,98.5,n
SMILES,H9c2 protect,NTR1 ag,ALR inh,UBC9 SUMO inh
Nc1nc(CSc2ncn(-c3ccccc3)n2)cs1,n,n,97.9,n
CC(=O)N(CN1C(=O)c2ccccc2C1=O)c1ccccc1,n,n,n,n
CCOC(=S)SCC(=O)Nc1nc(-c2ccccc2)cs1,n,n,99,n
CCOC(=O)N1CCN(C(=O)CSCC(=O)Nc2nc(-c3ccc(-c4ccccc4)cc3)cs2)CC1,n,n,n,n
CC1Cc2nc(SCC(=O)N3CCN(c4ccccc4)CC3)n(C)c(=O)c2S1 (configuration not stated),n,n,98,n
CCC1(CC)NC(=O)N(CC(=O)OCC(=O)Nc2ccccc2[N+](=O)[O-])C1=O,70,n,n,n
O/N=C(/Cc1ccccn1)c1ccccc1,n,n,n,n
Cn1c(CNc2ccc(Br)cc2)nc2ccccc21,n,n,96.4,n
CC(=O)N1CCN(c2ccc(NCc3ccccc3)cc2)CC1,n,n,98.9,n
O=C(N/N=C/c1sc2ccccc2c1O)c1cccc2ccccc12,n,x,n,n
COc1ccc(C2CC(=O)C(C=NCCN3CCN(C(=S)Nc4ccccc4)CC3)=C(O)C2)cc1 (configuration not stated),n,n,n,n
COc1ccccc1N1CCN(CCS(=O)(=O)c2cc(Cl)ccc2Cl)CC1,n,x,x,x
Cc1ccc(CN(CC(O)COc2cccc3[nH]cc(C)c23)C(C)(C)C)cc1 (configuration not stated),n,n,n,n
CN(C(=O)CSc1nc2c(c(=O)[nH]1)CCCC2)C1CCCCC1,62.6,n,n,n
CN(C)C(=S)Nc1ccc(N2CCOCC2)cc1,n,n,99.0,n
Cn1c(NC(=O)COc2ccccc2)cc(=O)n(C)c1=O,n,n,99,n
